The record followed here is PubChem BioAssay (Tox21).

The structures appear in SMILES notation. Unmarked numbers belong to inactive results. Inconclusive results are not listed. The source made the active and inactive calls. Unless noted, calls come from the whole dose curve.

Experiment [1] can be described thus: Nuclear factor erythroid 2-related factor 2/antioxidant responsive element (Nrf2/ARE) small molecule agonists: qHTS cell viability counter screen in human keratinocytes (AID 1919968; active = well fitted curve in the direction sought with a large enough effect in the repeat runs; an effect the other way counts as inactive or inconclusive; note: nearly all actives have a fitted effect of over 55% in size; note: potency is the fitted concentration of half-maximal effect). The procedure, abridged:
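Cells of the KeratinoSens line were plated at 1,500 per well and left for 5 h before compound transfer from DMSO stocks. After a 23 h incubation (37 C, 5% CO2), CellTiter-Fluor was added. Signal was taken as fluorescence intensity 1 h later.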

Experiment [2] can be described thus: Nuclear factor erythroid 2-related factor 2/antioxidant responsive element (Nrf2/ARE) small molecule agonists: luciferase reporter gene qHTS assay in human keratinocytes (AID 1919969). Note: nearly all actives have a fitted effect of over 35% in size. Note: potency is the fitted concentration of half-maximal effect. For orientation: In a reporter assay the amount or activity of a reporter protein is the signal.
The target of experiment [3] is Gonadotropin-releasing hormone receptor (Homo sapiens) (UniProt P30968). Nature of the experiment: Human gonadotropin-releasing hormone receptor (GnRHR) small molecule agonists, calcium flux assay in GnRHR-HEK293 cells (AID 1920063). Note: nearly all actives have a fitted effect of over 35% in size. Note: potency is the fitted concentration of half-maximal effect. The procedure, abridged: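 Compounds dissolved in DMSO are pin-transferred onto dye-loaded GnRHR-HEK293 cells, which were seeded 18 h before at 37 C/5% CO2. Calcium signal is read as fluorescence intensity at 1 s intervals for 3 min.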
In general terms: Calcium flux is commonly read through the fluorescence of an indicator in the cells.

Experiment [4] addresses KiSS-1 receptor (Homo sapiens) (UniProt Q969F8). Nature of the experiment: Human kisspeptin (KISS1R) small molecule agonists, calcium flux assay in KISS1R-HEK293 cells (AID 1920064; active = well fitted curve in the direction sought with a large enough effect in the repeat runs; an effect the other way counts as inactive or inconclusive). In outline: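 Cell line: HEK293, stable human KISS1R. Dye loading 1 h at 37 C after 18 h culture. Read: kinetic fluorescence, 480/540 nm, 3 min at 1 s intervals.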
Experiment [5] in a line: p53 small molecule agonists, cell-based qHTS assay with human liver microsomes: qHTS cell viability counter screen (AID 1963579). Note: nearly all actives have a fitted effect of over 45% in size. The procedure, abridged:
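p53RE-bla cells (4,000/well) were pre-incubated 5 h at 37 C, then given compounds in DMSO plus human liver microsomes (0.5 mg/mL final) and NADPH (0.5 mg/mL final) for 16 h at 37 C. Viability was read by CellTiter-Glo luminescence.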

A short description of experiment [6]: p53 small molecule agonists, cell-based qHTS assay with rat liver microsomes: qHTS cell viability counter screen (AID 1963580). Note: nearly all actives have a fitted effect of over 45% in size. The procedure, abridged:
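Cytotoxicity counter screen: intracellular ATP read by CellTiter-Glo luminescence in the p53 reporter wells. HCT-116 p53RE-bla cells were treated for 16 h at 37 C alongside rat liver microsomes and NADPH, each 0.5 mg/mL final.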
(In qHTS, concentration-response curves come from the screen itself.)

The nature of experiment [7]: p53 small molecule agonists, cell-based qHTS assay: qHTS cell viability counter screen (AID 1963581). Note: nearly all actives have a fitted effect of over 45% in size. The procedure, abridged:
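ATP content measured by luminescence in HCT-116 p53RE-bla cells treated 16 h at 37 C, same wells as the reporter screen.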

The target in experiment [8] is 5-hydroxytryptamine receptor 2A (Homo sapiens) (UniProt P28223). The experiment in a line: 5-hydroxytryptamine receptor 2A (HTR2A) small molecule antagonists, cell-based qHTS assay (AID 1963586). Note: nearly all actives have a fitted effect of over 45% in size. Note: potency is the fitted concentration of half-maximal effect. The procedure, abridged:
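CHO cells stably expressing human HTR2A were plated for 18 h at 37 C, then loaded with calcium dye for 1 h. Compounds were preincubated 5 min at room temperature before DOI (4 nM solution) was added. Kinetic fluorescence was read for 3 min.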

Experiment [9] has the same target. The experiment in a line: 5-hydroxytryptamine receptor 2A (HTR2A) small molecule agonists, cell-based qHTS assay (AID 1963587). Note: nearly all actives have a fitted effect of over 30% in size. Note: potency is the fitted concentration of half-maximal effect. In outline:
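Kinetic calcium-flux fluorescence (2 min, 1 sec intervals) after compound addition in agonist mode. HTR2A-CHO cells were cultured 18 h, then dye-loaded 1 h at 37 C.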

Experiment [10] deals with Muscarinic acetylcholine receptor M1 (Homo sapiens) (UniProt P11229). The experiment in a line: Cholinergic receptor muscarinic 1 (CHRM1) small molecule antagonists, cell-based qHTS assay (AID 1963588). Note: nearly all actives have a fitted effect of over 40% in size. Note: potency is the fitted concentration of half-maximal effect. In outline: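 Compounds were tested at 15 concentrations in three independent runs. Dye-loaded CHRM1-CHO cells were exposed 5 min at room temperature before stimulation by acetylcholine added at 50nM. Intracellular calcium was read kinetically on FDSS for 3 min.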

Experiment [11] shares this target. The experiment in a line: Cholinergic receptor muscarinic 1 (CHRM1) small molecule agonists, cell-based qHTS assay (AID 1963589). Note: nearly all actives have a fitted effect of over 35% in size. Note: potency is the fitted concentration of half-maximal effect. The procedure, abridged:
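Homogeneous fluorescence calcium flux, agonist mode. Human M1-expressing CHO cells; compound dosed at 15 concentrations, three independent runs; signal sampled every 1 sec.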

Experiment [12] is described as follows: cAMP Responsive Elements (CRE) small molecule agonists, cell-based qHTS assay (AID 1963590). In outline:
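HEK 293T cells stably bearing CRE-bla were plated at 2,000 cells per well and rested 18 h. Compounds, positive controls or DMSO were added for 3 h at 37 C. LiveBLAzer B/G substrate was then loaded for 2 h at room temperature.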

A short description of experiment [13]: cAMP Responsive Elements (CRE) small molecule antagonists, cell-based qHTS assay (AID 1963591; active = well fitted inhibition curve with a large enough effect in the signal ratio in the repeat runs, not every such curve was filed as active; the % refers to the signal ratio). In outline:
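First, CRE-bla HEK293T cells settled 18 h at 37 C. Next, compound and 0.25 uM final NKH477 were applied for 3 h. Last, LiveBLAzer B/G substrate was loaded for 2 h at room temperature.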

Experiment [14] concerns the target Beta-2 adrenergic receptor (Homo sapiens) (UniProt P07550). The experiment in a line: Adrenergic beta2 receptor (ADRB2) small molecule antagonists, cell-based qHTS assay (AID 1963592). Note: series mostly up to about 92 µM; nearly all actives have a fitted effect of over 50% in size. In outline:
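Assay format: CHO-ADRB2 cells, 18-20hr seeding at 37C/5% CO2, then compound plus 1nM isoproterenol agonist mix for 0.5hr RT. Homogeneous time-resolved fluorescence cAMP detection after 1hr, expressed as 665/615 nm ratio.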

Experiment [15] shares this target. The experiment in a line: Adrenergic beta2 receptor (ADRB2) small molecule agonists, cell-based qHTS assay (AID 1963593).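 Note: CHO cells stably overexpressing human ADRB2.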 In outline: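 CHO cells stably over-expressing ADRB2 were plated overnight at 37C, then dosed with compounds plus a stimulation mix containing 100uM IBMX and 25uM Ro-20-1724 for 0.5hr at room temperature. cAMP was measured by HTRF competition, 1hr.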

Experiment [16] has as its target D(2) dopamine receptor (Homo sapiens) (UniProt P14416). The experiment in a line: Dopamine D2 receptor (DRD2) small molecule agonists, cell-based qHTS assay (AID 1963594). Note: nearly all actives have a fitted effect of over 35% in size. In outline:
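cAMP accumulation in DRD2-HEK293 cells measured by HTRF after 1 h detection; compounds added 10 min before NKH477 (200nM […]) forskolin-analogue stimulation, 30 min at room temperature, with Ro20-1724 present at 0.1 mM final.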

Experiment [17] has the same target. Nature of the experiment: Dopamine D2 receptor (DRD2) small molecule antagonists, cell-based qHTS assay (AID 1963595; active = well fitted inhibition curve with a large enough effect in the signal ratio in the repeat runs, with a control signal flat; the % refers to the signal ratio). The procedure, abridged: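 Readout: HTRF cAMP, cAMP-d2 competing with cellular cAMP for anti-cAMP cryptate, read after 1 h. Cells: DRD2-HEK293. Conditions: 0.1 mM Ro20-1724, 12 nM quinpirole, 200 nM NKH477, 30 min RT.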
A short description of experiment [18]: G protein-coupled receptor (GPCR) small molecule agonists, calcium flux assay: HEK293 wild type cell line counter screen (AID 1920065). Note: potency is the fitted concentration of half-maximal effect. In outline:
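Tox21 10K compounds, 15 concentrations each in triplicate, pin-transferred in DMSO onto dye-loaded cells; kinetic read at 480/540 nm for 3 min, 1 s intervals.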

The nature of experiment [19]: p53 small molecule agonists, cell-based qHTS assay with rat liver microsomes (AID 1963578). The procedure, abridged:
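p53RE-bla cells were exposed to compounds together with rat liver microsomes (0.5 mg/mL final) and NADPH (0.5 mg/mL final) for 16 h at 37 C, then read by LiveBLAzer beta-lactamase fluorescence after 2 h at room temperature.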

The nature of experiment [20]: p53 small molecule agonists, cell-based qHTS assay (AID 1963582; active = well fitted activation curve with a large enough effect in the signal ratio in the repeat runs, not every such curve was filed as active; the % refers to the signal ratio). The procedure, abridged: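 16 h compound exposure (37 C) of p53 response element–bla cells, preceded by 5 h recovery at 37 C/5% CO2; read-out via LiveBLAzer B/G FRET substrate, 2 h RT, fluorescence intensity.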

Chain of Beta-2 adrenergic receptor (Homo sapiens) (P07550 whole entry, looked up): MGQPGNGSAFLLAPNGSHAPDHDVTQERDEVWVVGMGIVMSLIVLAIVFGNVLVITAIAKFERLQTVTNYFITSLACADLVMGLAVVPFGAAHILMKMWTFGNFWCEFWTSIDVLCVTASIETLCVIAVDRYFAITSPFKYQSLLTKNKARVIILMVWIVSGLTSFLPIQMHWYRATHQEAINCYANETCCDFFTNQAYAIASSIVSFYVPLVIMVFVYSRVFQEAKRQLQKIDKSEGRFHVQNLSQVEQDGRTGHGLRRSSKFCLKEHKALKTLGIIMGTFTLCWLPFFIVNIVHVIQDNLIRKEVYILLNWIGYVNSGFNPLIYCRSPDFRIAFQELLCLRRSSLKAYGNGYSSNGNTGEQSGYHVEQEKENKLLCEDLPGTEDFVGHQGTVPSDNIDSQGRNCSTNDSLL
Chain of Muscarinic acetylcholine receptor M1 (Homo sapiens) (P11229 whole entry, looked up): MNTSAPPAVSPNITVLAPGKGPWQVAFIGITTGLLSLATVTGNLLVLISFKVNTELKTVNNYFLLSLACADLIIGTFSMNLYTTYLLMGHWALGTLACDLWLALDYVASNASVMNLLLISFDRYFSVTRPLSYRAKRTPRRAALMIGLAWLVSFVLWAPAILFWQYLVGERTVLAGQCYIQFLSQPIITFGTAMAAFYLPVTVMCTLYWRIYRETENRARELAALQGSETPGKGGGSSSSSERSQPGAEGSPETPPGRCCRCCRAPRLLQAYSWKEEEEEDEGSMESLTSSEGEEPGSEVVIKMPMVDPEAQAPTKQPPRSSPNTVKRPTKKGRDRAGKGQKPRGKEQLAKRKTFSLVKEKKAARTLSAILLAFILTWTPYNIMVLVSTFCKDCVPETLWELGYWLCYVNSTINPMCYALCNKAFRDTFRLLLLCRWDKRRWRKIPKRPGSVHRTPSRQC
Chain of 5-hydroxytryptamine receptor 2A (Homo sapiens) (P28223 whole entry, looked up): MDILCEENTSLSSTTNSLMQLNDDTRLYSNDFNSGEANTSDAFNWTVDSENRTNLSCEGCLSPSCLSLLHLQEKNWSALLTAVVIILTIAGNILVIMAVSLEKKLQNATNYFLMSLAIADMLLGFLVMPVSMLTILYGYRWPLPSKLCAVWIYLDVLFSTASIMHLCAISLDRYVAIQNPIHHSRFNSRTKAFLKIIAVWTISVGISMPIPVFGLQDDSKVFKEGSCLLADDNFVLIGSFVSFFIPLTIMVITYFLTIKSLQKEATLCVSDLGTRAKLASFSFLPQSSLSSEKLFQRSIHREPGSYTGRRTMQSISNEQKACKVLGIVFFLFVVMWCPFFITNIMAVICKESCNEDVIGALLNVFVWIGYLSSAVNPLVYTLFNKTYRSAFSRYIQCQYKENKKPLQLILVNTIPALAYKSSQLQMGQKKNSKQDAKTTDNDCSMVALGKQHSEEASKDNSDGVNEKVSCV
Chain of Gonadotropin-releasing hormone receptor (Homo sapiens) (P30968 whole entry, looked up): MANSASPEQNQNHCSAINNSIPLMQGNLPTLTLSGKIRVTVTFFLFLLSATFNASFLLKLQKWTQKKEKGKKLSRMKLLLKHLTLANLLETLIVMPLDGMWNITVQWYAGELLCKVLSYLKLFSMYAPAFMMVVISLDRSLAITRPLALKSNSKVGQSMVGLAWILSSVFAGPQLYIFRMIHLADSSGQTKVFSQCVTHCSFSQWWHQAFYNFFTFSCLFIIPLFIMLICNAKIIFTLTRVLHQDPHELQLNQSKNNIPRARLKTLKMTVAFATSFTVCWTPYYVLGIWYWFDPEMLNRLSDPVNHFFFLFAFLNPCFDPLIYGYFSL
Chain of KiSS-1 receptor (Homo sapiens) (Q969F8 whole entry, looked up): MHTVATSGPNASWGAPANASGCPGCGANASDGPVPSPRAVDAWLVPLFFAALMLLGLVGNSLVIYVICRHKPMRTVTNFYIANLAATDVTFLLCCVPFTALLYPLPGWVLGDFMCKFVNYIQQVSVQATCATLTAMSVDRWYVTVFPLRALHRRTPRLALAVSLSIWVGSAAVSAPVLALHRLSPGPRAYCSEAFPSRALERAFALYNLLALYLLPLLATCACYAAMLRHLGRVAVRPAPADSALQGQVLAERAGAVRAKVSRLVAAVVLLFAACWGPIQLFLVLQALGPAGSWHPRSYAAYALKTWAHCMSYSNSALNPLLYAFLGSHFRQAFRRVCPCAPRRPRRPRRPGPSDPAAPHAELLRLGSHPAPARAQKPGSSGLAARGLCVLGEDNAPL
Chain of D(2) dopamine receptor (Homo sapiens) (P14416 whole entry, looked up): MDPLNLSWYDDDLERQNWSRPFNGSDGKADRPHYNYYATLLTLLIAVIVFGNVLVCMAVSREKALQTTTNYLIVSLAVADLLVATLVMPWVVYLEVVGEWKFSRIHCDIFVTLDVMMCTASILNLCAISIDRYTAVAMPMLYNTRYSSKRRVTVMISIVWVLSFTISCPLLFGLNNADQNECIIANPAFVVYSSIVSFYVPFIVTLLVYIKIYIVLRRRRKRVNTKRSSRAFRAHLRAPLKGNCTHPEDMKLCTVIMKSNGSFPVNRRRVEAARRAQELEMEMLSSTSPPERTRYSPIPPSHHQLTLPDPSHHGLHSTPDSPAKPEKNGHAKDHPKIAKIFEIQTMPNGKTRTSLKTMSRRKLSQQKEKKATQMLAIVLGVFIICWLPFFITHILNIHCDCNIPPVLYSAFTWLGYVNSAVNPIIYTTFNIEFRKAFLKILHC

Regarding `CN(C)CCN(C)CCO`, the Potency result in experiment [1], in experiment [2], in experiment [3], in experiment [4], in experiment [5] and in [6] was “inactive” each time. Further, the Potency result in experiment [7], in experiment [9], in [10], in experiment [11], in experiment [12] and in experiment [13] was “inactive” in each case. In addition, the Potency result in experiment [14] and in experiment [15] was “inactive” throughout. The Potency in experiment [8] is 9.4 µM (active).
For the molecule `CC(C)COC(=O)C(C)C`, the Potency result in experiment [1], in experiment [2], in experiment [3], in experiment [4], in experiment [5] and in [6] was “inactive” throughout. Moreover, the Potency entry in [7], in [8], in experiment [10], in experiment [12], in experiment [13] and in [14] was “inactive” throughout. Further, the Potency result in [15], in experiment [16] and in experiment [17] was “inactive” in each case.
As to `O=C=NCC1CCCC(CN=C=O)C1` (centres undefined), the Potency result in experiment [1], in [2], in experiment [3], in [4], in [5] and in experiment [6] was “inactive” each time. The Potency entry in experiment [7], in experiment [8], in experiment [9], in experiment [11], in [12] and in experiment [14] was “inactive” throughout. For the same molecule, the Potency result in experiment [16] and in experiment [17] was “inactive” throughout.
Consider `C=CCN(CC=C)CC=C`, for which the Potency entry in experiment [1], in experiment [2], in [3], in [4], in experiment [5] and in experiment [6] was “inactive” in each case. The Potency result in [7], in [8], in experiment [9], in experiment [11], in [12] and in experiment [14] was “inactive” throughout. The Potency result in [15] and in [17] was “inactive” in each case.
As to `CC(C)(C)c1cc(O)c(C(C)(C)C)cc1O`, the Potency entry in experiment [1], in experiment [19], in experiment [5], in experiment [6], in [7] and in [12] was “inactive” each time. In addition, the Potency entry in experiment [13], in [14], in experiment [15], in experiment [16] and in experiment [17] was “inactive” throughout. The Potency was 15.4 µM (active) in experiment [2]; 5.49 µM (active) in experiment [3]; 34.7 µM (active) in [18]; 14.9 µM (active) in [8]; 1.1 µM (active) in [9]; 18.8 µM (active) in experiment [10]. In addition, the Potency in experiment [11] was 11 µM (active).
For `CC1=C(Br)C(=O)C(Br)=C/C1=C(/c1ccccc1S(=O)(=O)O)c1cc(Br)c(O)c(Br)c1C`, the Potency in experiment [1] is 18.6 µM (active). In addition, the Potency entry in [2], in experiment [3], in [4], in [8], in [9] and in experiment [10] was “inactive” throughout. Further, the Potency entry in experiment [11], in experiment [12] and in [13] was “inactive” throughout.
As to `O=C1CC[C@@H](C(=O)O)N1`, the Potency result in [1], in experiment [2], in experiment [3], in [4], in [5] and in experiment [6] was “inactive” each time. Further, the Potency result in [7], in experiment [8], in experiment [9], in [10], in experiment [11] and in [12] was “inactive” in each case. Moreover, the Potency result in [13], in experiment [14], in experiment [16] and in experiment [17] was “inactive” each time.
Turning to `OCCCCCO`, the Potency result in [1], in experiment [2], in experiment [3], in experiment [18], in [19] and in [5] was “inactive” each time. The Potency entry in experiment [6], in experiment [7], in [20], in experiment [8], in experiment [9] and in experiment [10] was “inactive” each time. Besides, the Potency entry in [11], in experiment [12], in experiment [13], in experiment [14] and in experiment [15] was “inactive” each time.
